The panel holds about 83,000 compounds, 20% with a hit somewhere; the sample as a whole holds those more often.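 Cells were grown in 96-well plates and exposed to the test compound at a single concentration for 48 hours; results are reported as percent growth, with values below 10 considered active.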 Values without a mark were called inactive. Active and inactive are the calls of the source.
How the values were obtained:
Assay in all cases: NCI-60 one-dose screen, 48 h (100 = growth as untreated, 0 = no growth, -100 = all killed)
Conditions in all cases: 10 µM unless noted
SK-MEL-2 melanoma = system: SK-MEL-2 melanoma
EKVX NSCLC = system: EKVX NSCLC
SN12C renal = system: SN12C renal
UO-31 renal = system: UO-31 renal
TK-10 renal = system: TK-10 renal
ACHN renal = system: ACHN renal
A498 renal = system: A498 renal
CCRF-CEM leukemia = system: CCRF-CEM leukemia
MOLT-4 leukemia = system: MOLT-4 leukemia
SR leukemia = system: SR leukemia
RPMI-8226 leukemia = system: RPMI-8226 leukemia
OVCAR-8 ovarian = system: OVCAR-8 ovarian
OVCAR-5 ovarian = system: OVCAR-5 ovarian
OVCAR-4 ovarian = system: OVCAR-4 ovarian
SK-OV-3 ovarian = system: SK-OV-3 ovarian
IGROV1 ovarian = system: IGROV1 ovarian
OVCAR-3 ovarian = system: OVCAR-3 ovarian
HS 578T breast = system: HS 578T breast
NCI/ADR-RES ovarian = system: NCI/ADR-RES ovarian
T-47D breast = system: T-47D breast

SMILES	growth (SK-MEL-2 melanoma)	growth (EKVX NSCLC)	growth (SN12C renal)	growth (UO-31 renal)	growth (TK-10 renal)	growth (ACHN renal)	growth (A498 renal)	growth (CCRF-CEM leukemia)	growth (MOLT-4 leukemia)	growth (SR leukemia)	growth (RPMI-8226 leukemia)	growth (OVCAR-8 ovarian)	growth (OVCAR-5 ovarian)	growth (OVCAR-4 ovarian)	growth (SK-OV-3 ovarian)	growth (IGROV1 ovarian)	growth (OVCAR-3 ovarian)	growth (HS 578T breast)	growth (NCI/ADR-RES ovarian)	growth (T-47D breast)
COc1cc(C2CC(c3ccc(Nc4nc(NCCO)nc(NCCO)n4)cc3)=NN2c2cc(Cl)cc(Cl)c2)cc(OC)c1OC (stereo not given)	85%	35.2%	13.1%	49.4%	-25.7% (active)	67.3%	96.8%	19.3%	16.3%	-9.38% (active)	-13.8% (active)	11.9%	54.6%	-20.1% (active)	108%	4.18% (active)	-22.5% (active)	-14.5% (active)	53.1%	75.4%
Cc1c(Cl)cccc1NC(=O)c1sc2nc3c(cc2c1N)CCCCCC3	11.8%	39.8%	42.4%	55.4%	44.9%	41.8%	-9.95% (active)	10.9%	17.3%	16%	18.4%	17.5%	46.7%	46.8%	34.8%	42.9%	-18.1% (active)	24.6%	17.1%	40.2%
CCC1=C[C@H]2CN(CCc3c([nH]c4ccccc34)[C@@](C(=O)OC)(c3cc4c(cc3OC)N(C)[C@H]3[C@@](O)(C(=O)OC)[C@H](OC(C)=O)[C@]5(CC)[C@@H]6C[C@@H]6CN6CC[C@]43[C@@H]65)C2)C1	13.2%	35.5%	30.1%	14.7%	28.9%	19.1%	-15.2% (active)	-5.97% (active)	4.19% (active)	-9.46% (active)	-25.3% (active)	8.29% (active)	42%	37.6%	17.9%	21.6%	0.761% (active)	10.8%	28%	70%
O=CN1N=C(c2ccc(Cl)cc2)CC1c1cccc(Nc2ccnc3cc(C(F)(F)F)ccc23)c1 (stereo not given)	58%	58.7%	87.7%	48.5%	71%	61.2%	58.6%	51.7%	33.8%	30%	26.4%	52.8%	99.7%	36.1%	72.4%	74.2%	62.2%	87.7%	55.4%	42.6%
COC(=O)c1nc(-c2ccccc2)oc1S(=O)(=O)n1nc(C)cc1N	80.3%	87.8%	58.5%	51.4%	73.5%	-86.2% (active)	99.9%	9.2% (active)	14.6%	3.74% (active)	53.2%	95.3%	103%	104%	106%	61%	20.4%	93.6%	101%	22.5%
CN(C)CCCn1c2c(c3cc(-c4ccco4)ccc3c1=O)C(=O)c1ccccc1-2	117%	81.4%	51.9%	51.6%	66.3%	48.5%	93.7%	36.2%	10.9%	-40.2% (active)	46.3%	48%	104%	53%	93.1%	52.2%	72%	79.9%	53.6%	49.2%
c1ccc2nc(N3CCOCC3)c(N3CCCCC3)nc2c1	95.2%	97.7%	96.2%	77.2%	98.8%	103%	78.3%	93.6%	95.6%	90.2%	96.9%	102%	105%	97.6%	101%	107%	103%	96.9%	100%	75.9%
O=C(O)c1ccc(-n2cc(/C=N/Nc3ccc(Cl)cc3Cl)c(-c3ccccc3)n2)cc1	91.6%	77%	102%	67.5%	109%	83%	108%	93.8%	88.9%	86.2%	83.2%	98.6%	107%	87.3%	89.4%	89%	88.7%	107%	92.3%	70.7%
CC(=O)[C@@H]1CC[C@]2(C(=O)O)CC[C@]3(C)[C@H](CC[C@@H]4[C@@]5(C)Cc6c([nH]c7ccccc67)C(C)(C)[C@@H]5CC[C@]43C)[C@@H]12	79.5%	42.3%	69.3%	48.6%	63.6%	46.5%	61.7%	62.9%	49.6%	73.5%	43.2%	62.7%	101%	65.7%	86.6%	86.8%	54.1%	73.2%	67.6%	65.5%
Cc1cc(C)c2nc(Nc3nc(C)c(C)c(=O)[nH]3)nc(C)c2c1	-25.6% (active)	12.4%	20%	11.1%	17%	23.5%	-9.66% (active)	7.98% (active)	4.84% (active)	-9.54% (active)	-17.1% (active)	15.5%	48.8%	20.8%	7.87% (active)	9.55% (active)	5.78% (active)	21.2%	40.8%	18.9%
O=C(Nc1ccccc1)NS(=O)(=O)c1c[nH]c(=S)[nH]c1=O	91.5%	99.6%	103%	89.3%	97.6%	108%	112%	113%	90.8%	87.3%	103%	94.9%	113%	105%	69.9%	106%	110%	108%	104%	75.1%
COc1ccc(C(=O)c2cc(OC)c(OC)c(OC)c2)cc1OC(=O)CCl	26.1%	70.2%	32%	44.8%	63.6%	40.2%	59.3%	14.9%	18.4%	13.4%	29.7%	7.08% (active)	73.7%	54.5%	17.7%	25.7%	0.464% (active)	48.9%	10.2%	74.7%
OCCNc1nc(NCCO)nc(Nc2ccc(C3=NN(c4ccc(Cl)cc4)C(c4ccc(Cl)cc4)C3)cc2)n1 (stereo not given)	52%	65%	80.1%	45.5%	87.6%	51.1%	85.7%	25.1%	29.4%	25.5%	27.7%	65.3%	110%	65.6%	84.1%	78.9%	40.7%	62%	73.8%	55.8%
COc1cc(NCC(=O)Nc2cc(Nc3ccc(C)cc3)ncn2)c(Cl)c(OC)c1Cl	103%	82.1%	88.1%	62.1%	121%	92.6%	84.9%	81.8%	60.8%	78.9%	82.9%	88.4%	92.3%	78.5%	81.9%	82.5%	84.3%	83.5%	91.3%	70.6%
Nc1c(C(=O)Nc2ccccn2)sc2nc3c(cc12)CCCCCC3	11.5%	31.8%	39.2%	35.5%	35.7%	36.1%	15%	5.58% (active)	16.3%	7.99% (active)	5.43% (active)	19.3%	46.6%	23.6%	19%	28.9%	-44.5% (active)	18.9%	18.8%	23.4%

Source: PubChem BioAssay (NCI)
